Reference: PubChem BioAssay AID1159580 (chemical genetic matrix, 2015)
Several values for one entry are separate records, joined by “and”; a condition that tells them apart may be missing. Equal values may be shown once. Out of some 5,500 compounds screened, about 2,000 (36%) were called active. Roughly 18% stayed inconclusive and do not appear here. Cut-off read from the data, not from the text of the source: active = normalized growth mostly below about 0.91 (no sharp cut-off); inconclusive = no clear call, values can overlap the other calls; inactive = mostly above about 0.92. The list shows a part of the results.

Assay: chemical genetic growth profiling, strain panel (AID 1159580);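 note: tested at 20 µM; growth read once vehicle control cultures reached saturation at 30 °C; 1 = growth at the plate median or of vehicle wells; lower values mean less growth of the strain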
Settings: S. cerevisiae deletion strains, growth OD

Measured: normalized growth

C[C@@H]1CC[C@@]23CCC4(C)[C@@](C=CC5[C@@]6(C)CC[C@H](O)C(C)(C)C6CC[C@]54C)(OC2=O)C3[C@H]1C (some centres not stated)
active: locus YBR279W, strain paf1, hits give low values 1.09 [resistant] | locus YDR137W, strain rgp1, hits give low values 1.16 [resistant] | locus YER016W, strain bim1, hits give low values 1.17 [resistant] | locus YHR094C, strain hxt1, hits give low values 1.14 [resistant] | locus YIR030C, strain dcg1, hits give low values 1.18 [resistant]
inactive: locus YAL021C, strain ccr4, hits give low values 0.999 | locus YAL026C, strain drs2, hits give low values 1.01 | locus YAL030W, strain snc1, hits give low values 1 | locus YBL061C, strain skt5, hits give low values 1.06 | locus YBR009C, strain hhf1, hits give low values 1 | locus YBR021W, strain FUR4, hits give low values 0.999 | locus YBR023C, strain chs3, hits give low values 1.02 | locus YBR171W, strain sec66, hits give low values 1 | locus YBR229C, strain ROT2, hits give low values 1 | locus YBR231C, strain swc5, hits give low values 1.09 | locus YCL011C, strain gbp2, hits give low values 1 | locus YCL016C, strain dcc1, hits give low values 1.08 | locus YCL029C, strain bik1, hits give low values 1.02 | locus YCL061C, strain MRC1, hits give low values 0.991 | locus YCL069W, strain vba3, hits give low values 1.01 | locus YCR088W, strain abp1, hits give low values 1 | locus YDL005C, strain med2, hits give low values 1.01 | locus YDL035C, strain GPR1, hits give low values 1 | locus YDL040C, strain nat1, hits give low values 1.06 | locus YDL074C, strain BRE1, hits give low values 1.04 | locus YDL101C, strain DUN1, hits give low values 1.02 | locus YDL134C, strain PPH21, hits give low values 1.03 | locus YDL185W, strain tfp1, hits give low values 1.01 | locus YDL192W, strain arf1, hits give low values 1.05 | locus YDR001C, strain nth1, hits give low values 1.01 | locus YDR069C, strain doa4, hits give low values 0.985 | locus YDR101C, strain arx1, hits give low values 1.03 | locus YDR159W, strain sac3, hits give low values 1.1 | locus YDR162C, strain NBP2, hits give low values 1.04 | locus YDR195W, strain ref2 0.955 | locus YDR297W, strain sur2, hits give low values 1 | locus YDR318W, strain mcm21, hits give low values 1.01 | locus YDR334W, strain swr1, hits give low values 1 | locus YDR335W, strain msn5, hits give low values 1.01 | locus YDR388W, hits give low values 1.01 | locus YDR392W, strain spt3, hits give low values 1.02 | locus YDR502C, strain sam2, hits give low values 1 | locus YEL003W, strain gim4, hits give low values 0.99 | locus YEL037C, strain rad23, hits give low values 1.04 | locus YEL061C, strain CIN8 (second series), hits give low values 1 | locus YEL061C, strain CIN8, hits give low values 1.02 | locus YER015W, strain faa2, hits give low values 1 | locus YER110C, hits give low values 0.995 | locus YER111C, strain swi4, hits give low values 1.04 | locus YER155C, strain BEM2 (second series), hits give low values 0.967 | locus YER155C, strain BEM2, hits give low values 1.03 | locus YER167W, strain BCK2, hits give low values 1.01 | locus YFR010W, strain ubp6, hits give low values 1.02 | locus YGL078C, strain dbp3, hits give low values 1 | locus YGL086W, strain mad1, hits give low values 1.02 | locus YGL167C, strain pmr1, hits give low values 1.02 | locus YGL173C, strain kem1, hits give low values 0.991 | locus YGL227W, strain vid30, hits give low values 1 | locus YGL240W, strain doc1, hits give low values 0.99 | locus YGL248W, strain PDE1, hits give low values 1.03 | locus YGL253W, strain hxk2, hits give low values 1.03 | locus YGR078C, strain PAC10, hits give low values 1.03 | locus YGR135W, strain pre9, hits give low values 0.993 | locus YGR229C, strain SMI1, hits give low values 1.08 | locus YGR252W, strain gcn5, hits give low values 1.07 | locus YHR013C, strain ard1, hits give low values 1.06 | locus YHR027C, strain rpn1, hits give low values 1.01 | locus YHR030C, strain SLT2, hits give low values 1.03 and 1.01 | locus YHR079C, strain IRE1 (second series), hits give low values 0.998 | locus YHR079C, strain IRE1, hits give low values 0.999 | locus YHR129C, strain ARP1, hits give low values 1.03 | locus YHR142W, strain chs7, hits give low values 1.06 | locus YHR200W, strain rpn10, hits give low values 0.988 | locus YIL066C, strain RNR3, hits give low values 1.04 | locus YIL073C, strain SPO22, hits give low values 1.05 | locus YIL125W, strain kgd1, hits give low values 0.992 | locus YJL092W, strain hpr5, hits give low values 1.01 | locus YJL095W, strain BCK1 (second series), hits give low values 1.03 | locus YJL095W, strain BCK1, hits give low values 1.06 and 1.01 | locus YJL115W, strain asf1, hits give low values 1.03 | locus YJL129C, strain trk1, hits give low values 1.03 | locus YJL134W, strain LCB3, hits give low values 1.02 | locus YJL154C, strain vps35, hits give low values 1 | locus YJL164C, strain tpk1, hits give low values 1.01 | locus YJL166W, strain qcr8, hits give low values 1.01 | locus YJL187C, strain SWE1 (second series), hits give low values 1.01 | locus YJL187C, strain SWE1, hits give low values 0.996
